Measured values from PubChem BioAssay (NCI).
This is part of a sample that, as a whole, favours compounds with a hit. Of some 83,000 tested, about 20% had one in any assay.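 Compound tested at a single concentration for 48 hours in 96-well plates; a percent growth value below 10 was scored as active.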 Values without a mark were called inactive. Activity calls are given as the source filed them.

What follows are compounds tested on HL-60(TB) leukemia (assay: NCI-60 one-dose screen, 48 h (100 = growth as untreated, 0 = no growth, -100 = all killed)). Conditions: 10 µM unless noted.

With `O=C(NO)c1ccc(CNc2nc(-c3ccccc3)c3ccccc3n2)cc1` as the compound, how does the growth read?
The growth was -4.14% (active).

How did the growth turn out when `CCN(CC)c1ccc(/C=N/Nc2nc(-c3ccc(Br)cc3)cs2)c(O)c1` was run?
The growth was 35.6%.

`CC[C@@]12CC(C(=O)OC)=C3Nc4cc5c(cc4[C@@]34CCN(C[C@H]3O[C@H]31)[C@@H]24)[C@@H]1[C@H](O5)[C@@H](O)[C@@]2(CC)CC(C(=O)OC)=C3Nc4cc(O)ccc4[C@@]34CCN1[C@@H]24` was tested. Which growth did it give?
The growth was -39.1% (active).

For `COc1ccc(-c2cc(C(=O)N=Nc3c(O)[nH]c4ccc(F)cc34)c3ccccc3n2)cc1`, which growth is on record?
The growth was 51.6%.

For `COc1ccc(N(C)c2cc(C#N)nc3ccccc23)cc1N`, which growth is on record?
Its growth is -10% (active).

`COc1cc2c(cc1OC)CN(CCCCOc1cc(O)c3c(=O)cc(-c4ccccc4)oc3c1)CC2` was tested. Which growth did it give?
Its growth is 7.79% (active).

`O=c1cc(-c2ccccc2)oc2cc(OCCCNCc3ccccc3)cc(O)c12` was tested. Which growth did it give?
The growth was -46.3% (active).

How did the growth turn out when `COc1ccc(-c2nc3ccccc3n2CC(=O)N=Nc2c(O)[nH]c3ccc(Br)cc23)cc1` was run?
The growth was 45.2%.

With `c1n[nH]cc1-c1nc2ccc3cn[nH]c3c2c2c1CCCC2` as the compound, how does the growth read?
The growth was 94.4%.

For `CN1CCN(c2ccc(C(=O)/C=C/c3cc(Br)ccc3F)cc2)CC1`, which growth is on record?
The growth was -22.1% (active).

With `O=C(Nc1cccc(C(F)(F)F)c1)c1cncc(C#Cc2cnc3ccc(N4CCOCC4)nn23)c1` as the compound, how does the growth read?
The growth was -33% (active).

How did the growth turn out when `Clc1cccc(Cl)c1/C=C/c1cc(/C=C/c2ccc(Br)cc2)c2ccccc2n1` was run?
Its growth is 101%.

With `C/C(=C\CC/C=C(\C)CC/C=C(\C)CC[C@@H](O)C(C)(C)O)CC/C=C(\C)CC[C@@H](O)C(C)(C)O` as the compound, how does the growth read?
The growth was -49.3% (active).

Which growth does the source give for `CN(C(=O)c1ccc(C(F)(F)F)cc1C(F)(F)F)c1sc2c(c1C#N)CCC(=O)C2` here?
The growth was 55.3%.

`CN(CCO)c1oc(-c2ccccc2)nc1[P+](c1ccccc1)(c1ccccc1)c1ccccc1` was tested. Which growth did it give?
Its growth is -33.1% (active).

With `Nc1nnc(-c2c[nH]c3ccc(Br)cc23)c(-c2c[nH]c3ncc(Br)cc23)n1` as the compound, how does the growth read?
The growth was 23.1%.

With `C[C@H]1[C@@H](CC(=O)N[C@@H](Cc2coc3ccccc23)B(O)O)O[C@@H]2OC3(C)CC[C@H]4[C@H](C)CC[C@@H]1[C@@]24O3` as the compound, how does the growth read?
The growth was 11.2%.

Which growth does the source give for `COc1cc(CNC(=O)C[C@H](C)CCC=C(C)C)ccc1OCc1cn(-c2ccc(Cl)cc2Cl)nn1` here?
Its growth is 95.5%.

With `Cc1ccc2c(N)c(C(=O)Nc3ccc(OC(F)(F)F)cc3)sc2n1` as the compound, how does the growth read?
Its growth is 61.6%.

How did the growth turn out when `COc1ccc2c(c1)N=C(C(=O)O)/C2=C/c1sc(Nc2ccc(O)cc2)nc1O` was run?
Its growth is 85.8%.

Which growth does the source give for `O=C(NN1C(=O)/C(=C/C=C/c2ccc([N+](=O)[O-])o2)SC1=S)c1ccc([N+](=O)[O-])cc1` here?
Its growth is -7.3% (active).

`O=C(c1ccc(Cl)cc1)C1[C@H](c2ccccc2Br)[C@@H](c2ccccc2)NC12C(=O)Nc1ccc(Cl)cc12` (stereo not given in full) was tested. Which growth did it give?
Its growth is 32%.

For `O=C(CN1CCN(c2ncnc3c2cnn3-c2ccccc2)CC1)Nc1ccc(Br)cc1`, which growth is on record?
The growth was 64.3%.

With `COc1cccc(/C=C2\N=C(C)N(CCc3ccc(S(N)(=O)=O)cc3)C2=O)c1` as the compound, how does the growth read?
Its growth is 89.4%.

How did the growth turn out when `O=c1oc2ccccc2cc1-c1csc(N=Nc2c(O)[nH]c3ccc(Cl)cc23)n1` was run?
Its growth is 99.1%.

How did the growth turn out when `COc1ccc2[nH]c(O)c(N=NC(=O)COc3ccc(NC(=O)Nc4ccccc4)cc3)c2c1` was run?
Its growth is 96%.

How did the growth turn out when `O=C(Nc1nc2ccccc2s1)Nc1ccccc1Cl` was run?
Its growth is 97.4%.

How did the growth turn out when `c1ccc(CSc2nnc(-c3ccc4nc(-c5ccccc5)[nH]c4c3)o2)cc1` was run?
The growth was 83.5%.

`Cc1ccc(C2CC(c3ccc(NC(=O)Nc4ccccc4)cc3)=NN2c2ccc(S(C)(=O)=O)cc2)cc1` (stereo not given) was tested. Which growth did it give?
Its growth is 13.4%.

With `C=C1CCC2C3(C)COC(c4ccccc4)OC3CCC2(C)C1CC(Sc1ccccc1)C1=CCOC1=O` (stereo not given) as the compound, how does the growth read?
The growth was -33% (active).

For `N#CC1=C(c2cccs2)Nc2c(c(-c3ccccc3)nn2-c2ccccc2)C12C(=O)Nc1ccc(Cl)cc12` (stereo not given), which growth is on record?
The growth was -4.48% (active).

With `C[C@@H]1CN(c2ccc3ncc(C#Cc4cncc(C(=O)Nc5ccc(CN6CCN(C)CC6)c(C(F)(F)F)c5)c4)n3n2)C[C@@H](C)O1` as the compound, how does the growth read?
The growth was -53.6% (active).

With `Nc1nn2c(-c3cc4ccccc4oc3=O)ccnc2c1N=Nc1ccccc1` as the compound, how does the growth read?
The growth was 108%.

With `CN1CCN(C(=O)CCN(C(=O)Oc2cc3c(c4ccccc24)[C@H](CCl)CN3C(=O)c2cc3cc(OCCCN4CCC4)ccc3[nH]2)[C@H]2CCSSC2)CC1` as the compound, how does the growth read?
The growth was -56.7% (active).

`COc1ccc2nc(Nc3cccc(NC(=O)c4ccc(CN5CCCN(C)CC5)c(C(F)(F)F)c4)c3)ccc2c1` was tested. Which growth did it give?
Its growth is -28% (active).

For `O=C(Cn1c(/C=C/c2ccccc2)nc2ccccc2c1=O)Nc1ccc(Cl)cc1`, which growth is on record?
Its growth is 99.2%.

With `Cn1cc(-c2cc(N)n3nc(-c4c[nH]c5ccccc45)cc3n2)c2cc(Br)cnc21` as the compound, how does the growth read?
Its growth is -66.7% (active).

`CSc1nc(-c2cccc(C)c2)c2cc(-c3ccccc3)n(C)c2n1` was tested. Which growth did it give?
The growth was -15.8% (active).

For `O=C1/C(=C/C=C/c2ccco2)SC(=S)N1CC(=S)C1C=CS(=O)(=O)C1` (stereo not given), which growth is on record?
Its growth is 59.4%.

For `O=C(CSc1nc2ccccc2c(=O)n1-c1ccc(Cl)cc1)Nc1ccc(-c2nc3ccccc3[nH]2)cc1`, which growth is on record?
The growth was 44.4%.
